Read-out in test [1]: Transforming growth factor beta 1 (TGFb1), TGFB1 (gene 7040)
The experiment in a line: BSK_KF3CT_TGFb1: BioMAP Diversity Plus: KF3CT Assay for Transforming growth factor beta 1 (TGFb1) Biomarker Activity (AID 2283072). The following applies: primary human keratinocytes with fibroblasts; actives raise or lower the signal. The method in brief: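 ELISA quantifies TGF-b1 at 24 h post-dose in a primary human skin co-culture of keratinocytes and fibroblasts, with gain or loss judged against DMSO. Parallel SRB total-protein staining flags overt cytotoxicity.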

Read-out in test [2]: C-C motif chemokine 2 (Homo sapiens) (UniProt P13500)
The experiment in a line: BSK_KF3CT_MCP1: BioMAP Diversity Plus: KF3CT Assay for Monocyte Chemoattractant Protein 1 (MCP1/CCL2) Biomarker Activity (AID 2283073). The following applies: primary human keratinocytes with fibroblasts; actives raise or lower the signal. A digest of the protocol: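 ELISA read-out of MCP-1, 24 h post-dose, in primary human skin keratinocytes co-cultured with fibroblasts. Parallel SRB staining monitors cytotoxicity; changes fitted both directions relative to DMSO.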

Read-out in test [3]: Matrix Metallopeptidase 9 (MMP9), MMP9 (gene 4318)
The test can be described thus: BSK_KF3CT_MMP9: BioMAP Diversity Plus: KF3CT Assay for Matrix Metallopeptidase 9 (MMP9) Biomarker Activity (AID 2283074).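 On AC50: MMP9 protein level quantified by ELISA in the co-culture.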 To be noted: primary human keratinocytes with fibroblasts; actives raise or lower the signal. A digest of the protocol:
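ELISA read-out of MMP-9 at 24 h post-dosing in a co-culture of human skin keratinocytes and foreskin fibroblasts. Gain or loss of signal was fitted in both directions against DMSO.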

Read-out in test [4]: urokinase plasminogen activator (uPA), PLAU (gene 5328)
The test can be described thus: BSK_KF3CT_uPA: BioMAP Diversity Plus: KF3CT Assay for urokinase plasminogen activator (uPA) Biomarker Activity (AID 2283075). To be noted: primary human keratinocytes with fibroblasts; actives raise or lower the signal. A digest of the protocol: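 Skin co-culture (keratinocytes + foreskin fibroblasts), human primary; 24 h post-dose; uPA by ELISA; gain/loss fit vs DMSO baseline.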

Read-out in test [5]: E-selectin (Homo sapiens) (UniProt P16581)
The test can be described thus: BSK_LPS_Eselectin: BioMAP Diversity Plus: LPS Assay for Eselectin Biomarker Activity (AID 2283077). To be noted: primary human HUVEC with PBMC; actives raise or lower the signal. The method in brief: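 E-selectin ELISA on LPS-stimulated endothelial cell/PBMC co-cultures, read 24 h post-treatment; gains and losses fitted against DMSO. Parallel SRB staining (0.1% SRB after 10% TCA fixation, 560 nm) flags overt cytotoxicity.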

Read-out in test [6]: Interleukin-8 (IL8), CXCL8 (gene 3576)
The test can be described thus: BSK_LPS_IL8: BioMAP Diversity Plus: LPS Assay for Interleukin-8 (IL8) Biomarker Activity (AID 2283078). To be noted: primary human HUVEC with PBMC; actives raise or lower the signal. The method in brief: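 ELISA read-out of IL-8 after 24 h chemical treatment of LPS-activated endothelial/PBMC human primary co-cultures. Changes either up or down relative to DMSO; overt cytotoxicity checked by sulforhodamine B staining in parallel wells.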

Test [7] in a line: BSK_LPS_SRB: Viability Assessment in the BioMAP Diversity Plus: LPS Assay (AID 2283079).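 Further: total protein by sulforhodamine B absorbance as a cytotoxicity measure; measured one day after compound addition.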 The following applies: primary human HUVEC with PBMC. The method in brief: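 SRB viability endpoint: cells fixed with 10% TCA, stained with 0.1% SRB, read at 560 nm, 24 h post-dose. HUVEC/PBMC co-culture; signal change in either direction scored relative to DMSO.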
Read-out in test [8]: Interleukin-1 alpha (IL1a), IL1A (gene 3552)
The experiment in a line: BSK_LPS_IL1a: BioMAP Diversity Plus: LPS Assay for Interleukin-1 alpha (IL1a) Biomarker Activity (AID 2283080). To be noted: primary human HUVEC with PBMC; actives raise or lower the signal. The method in brief:
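Readout is IL-1a level by ELISA, 24 h post-dose, fitted as gain or loss relative to DMSO. System: LPS-activated human primary co-culture of vascular endothelium and peripheral blood mononuclear cells, with parallel SRB total-protein cytotoxicity.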

Read-out in test [9]: Monocyte Chemoattractant Protein-1 (MCP1), CCL2 (gene 6347)
The test can be described thus: BSK_LPS_MCP1: BioMAP Diversity Plus: LPS Assay for Monocyte Chemoattractant Protein-1 (MCP1) Biomarker Activity (AID 2283081).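 On AC50: secreted MCP-1 protein quantified by ELISA in culture supernatant.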 To be noted: primary human HUVEC with PBMC; actives raise or lower the signal. A digest of the protocol: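 Secreted MCP-1 read by ELISA at 24 h post-dosing in an LPS-activated co-culture of endothelial cells with peripheral blood mononuclear cells. Fits run in both directions, DMSO as baseline; parallel SRB staining tracks overt cytotoxicity.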

Test [10] is described as follows: BSK_LPS_PGE2: BioMAP Diversity Plus: LPS Assay for Prostaglandin E2 (PGE2) Biomarker Activity (AID 2283082). The following applies: primary human HUVEC with PBMC; actives raise or lower the signal. A digest of the protocol: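 PGE2 release measured by ELISA in an LPS-activated co-culture of human umbilical vein endothelial cells and peripheral blood mononuclear cells, read at 24 h post-dosing. DMSO served as baseline for bidirectional curve fitting.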

Read-out in test [11]: Macrophage colony-stimulating factor (MCSF), CSF1 (gene 1435)
The test can be described thus: BSK_LPS_MCSF: BioMAP Diversity Plus: LPS Assay for Macrophage colony-stimulating factor (MCSF) Biomarker Activity (AID 2283083). The following applies: primary human HUVEC with PBMC; actives raise or lower the signal. A digest of the protocol:
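Bidirectional fitting against DMSO was applied to M-CSF levels read by ELISA at 24 h post-dose. The system pairs human umbilical vein endothelium with peripheral blood mononuclear cells; parallel SRB staining tracked cytotoxicity.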

Read-out in test [12]: Tissue Factor, F3 (gene 2152)
The experiment in a line: BSK_LPS_TissueFactor: BioMAP Diversity Plus: LPS Assay for Tissue Factor Biomarker Activity (AID 2283084). The following applies: primary human HUVEC with PBMC; actives raise or lower the signal. The method in brief:
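Compound was added to an endothelial cell/PBMC co-culture, and after 24 h tissue factor (CD142) was read by ELISA. Gain or loss of signal was fitted against a DMSO baseline, and parallel SRB staining (560 nm) tracked overt cytotoxicity.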

Read-out in test [13]: Tumor necrosis factor (Homo sapiens) (UniProt P01375)
The test can be described thus: BSK_LPS_TNFa: BioMAP Diversity Plus: LPS Assay for Tumour Necrosis Factor alpha (TNFa) Biomarker Activity (AID 2283085).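 On AC50: TNFa protein level quantified by ELISA in the co-culture.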 To be noted: primary human HUVEC with PBMC; actives raise or lower the signal. A digest of the protocol:
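TNFa was quantified by ELISA in LPS-activated co-cultures of human endothelial cells and PBMC, 24 h post-dosing. Both increases and decreases versus DMSO were fitted.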

Read-out in test [14]: Vascular cell adhesion molecule 1 (VCAM1), VCAM1 (gene 7412)
The test can be described thus: BSK_LPS_VCAM1: BioMAP Diversity Plus: LPS Assay for Vascular cell adhesion molecule 1 (VCAM1) Biomarker Activity (AID 2283086). To be noted: primary human HUVEC with PBMC; actives raise or lower the signal. The method in brief:
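VCAM-1 quantified by ELISA in an LPS-activated co-culture of human endothelial cells and peripheral blood mononuclear cells, read 24 h post-treatment. Fitted in both directions versus DMSO; parallel SRB staining flags overt cytotoxicity.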

Read-out in the next test: CD38, CD38 (gene 952)
The test can be described thus: BSK_SAg_CD38: BioMAP Diversity Plus: SAg Assay for CD38 Biomarker Activity (AID 2283087). To be noted: primary human HUVEC with PBMC; actives raise or lower the signal. A digest of the protocol: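 CD38 quantified by ELISA (fluorescence) in a superantigen-activated endothelial cell–PBMC co-culture at 24 h post-dose. Activity fitted in both directions relative to DMSO; parallel SRB and Alamar Blue cytotoxicity read-outs.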

Read-out in test [15]: Monocyte Chemoattractant Protein-1 (MCP1), CCL2 (gene 6347)
The test can be described thus: BSK_SAg_MCP1: BioMAP Diversity Plus: SAg Assay for Monocyte Chemoattractant Protein-1 (MCP1) Biomarker Activity (AID 2283090). To be noted: primary human HUVEC with PBMC; actives raise or lower the signal. A digest of the protocol:
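Values derive from bidirectional fitting of ELISA-measured MCP1 against DMSO controls. Readings were taken 24 h after dosing human vascular endothelial cells co-cultured with peripheral blood mononuclear cells under superantigen stimulation.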

Read-out in the next test: CD40, CD40 (gene 958)
The test can be described thus: BSK_LPS_CD40: BioMAP Diversity Plus: LPS Assay for CD40 Biomarker Activity (AID 2283076). To be noted: primary human HUVEC with PBMC; actives raise or lower the signal. The method in brief: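 In the LPS system of human endothelial cells with peripheral blood mononuclear cells, CD40 levels were read by ELISA 24 h post-treatment. Signal changes in either direction were fitted against the DMSO baseline, with parallel SRB protein staining.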

Read-out in a further test: CD69, CD69 (gene 969)
The test can be described thus: BSK_SAg_CD69: BioMAP Diversity Plus: SAg Assay for CD69 Biomarker Activity (AID 2283089). The following applies: primary human HUVEC with PBMC; actives raise or lower the signal. A digest of the protocol:
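HUVEC co-cultured with PBMC were dosed with chemical, and CD69 was measured by ELISA with fluorescence read-out 24 h later. Bidirectional curve fitting used DMSO as negative control and activity baseline.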

The source made the active and inactive calls. How the source made its calls: active means hit-call score of the fitted dose curve at least 0.9, where 1 is the maximum; inactive means score below 0.9.

Sequence of Tumor necrosis factor (Homo sapiens) (P01375 whole entry, looked up): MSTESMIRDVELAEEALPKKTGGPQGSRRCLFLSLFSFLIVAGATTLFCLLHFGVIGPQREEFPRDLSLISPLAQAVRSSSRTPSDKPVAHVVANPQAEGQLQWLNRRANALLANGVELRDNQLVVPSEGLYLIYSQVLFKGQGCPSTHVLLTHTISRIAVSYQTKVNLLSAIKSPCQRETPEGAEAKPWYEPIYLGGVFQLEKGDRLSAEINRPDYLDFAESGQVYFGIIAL
Sequence of E-selectin (Homo sapiens) (P16581 whole entry, looked up): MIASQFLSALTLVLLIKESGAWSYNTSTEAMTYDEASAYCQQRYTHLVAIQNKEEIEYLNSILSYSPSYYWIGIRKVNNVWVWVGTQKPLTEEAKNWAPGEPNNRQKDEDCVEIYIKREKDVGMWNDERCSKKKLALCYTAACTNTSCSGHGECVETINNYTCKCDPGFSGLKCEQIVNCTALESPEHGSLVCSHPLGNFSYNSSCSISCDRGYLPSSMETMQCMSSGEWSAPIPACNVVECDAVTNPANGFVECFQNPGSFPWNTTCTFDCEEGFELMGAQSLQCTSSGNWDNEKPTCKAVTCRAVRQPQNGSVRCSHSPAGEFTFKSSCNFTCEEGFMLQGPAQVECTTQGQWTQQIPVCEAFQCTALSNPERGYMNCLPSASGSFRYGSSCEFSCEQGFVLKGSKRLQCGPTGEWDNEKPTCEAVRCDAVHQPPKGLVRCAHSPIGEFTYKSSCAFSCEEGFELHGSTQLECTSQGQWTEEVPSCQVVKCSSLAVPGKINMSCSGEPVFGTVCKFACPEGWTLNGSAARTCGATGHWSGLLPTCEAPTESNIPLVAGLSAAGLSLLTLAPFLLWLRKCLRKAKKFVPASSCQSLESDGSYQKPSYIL

The term AC50 denotes the concentration at which the activity in the assay is half-maximal. Turning to `CCOP(=S)(OCC)Oc1cc(C)nc(C(C)C)n1`, the outcome in [1], in test [2], in test [3], in test [4], in test [5] and in test [6] was inactive. The outcome in [7], in [8], in [9], in [10], in test [11] and in test [12] was inactive. Also, the outcome in [14] was “inactive”; with CD38, CD38 (gene 952), “inactive”; in [15], “inactive”. In addition, the AC50 in [13] is 20 µM (active).

As for `CC[C@H](C)[C@H]1O[C@]2(C=C[C@@H]1C)C[C@@H]1C[C@@H](C/C=C(\C)[C@@H](O[C@H]3C[C@H](OC)[C@@H](O[C@H]4C[C@H](OC)[C@@H](NC)[C@H](C)O4)[C@H](C)O3)[C@@H](C)/C=C/C=C3\CO[C@@H]4[C@H](O)C(C)=C[C@@H](C(=O)O1)[C@]34O)O2`, the AC50 was 10.8 µM (active) in [1]; 7.96 µM (active) in test [2]; 6.21 µM (active) in test [3]; 9.27 µM (active) in test [4]; 1.86 µM (active) with CD40, CD40 (gene 958); 5.98 µM (active) in test [5]. Besides, the AC50 in test [6] was 5.57 µM (active); in test [7], 5.52 µM (active); in test [8], 3.68 µM (active); in test [9], 5.49 µM (active); in test [11], 4.33 µM (active); in [12] it was 9.74 µM (active). Further, the AC50 in [13] is 4.56 µM (active); in test [14] it was 7.42 µM (active); in the test with CD38, CD38 (gene 952), 3.25 µM (active); in [15], 3.38 µM (active). In addition, the outcome in [10] was inactive.

Turning to `CCc1cnc(C2=NC(C)(C(C)C)C(=O)N2)c(C(=O)O)c1` (configuration not stated), the result in test [1], in [2], in test [3], in test [4], in test [5] and in test [6] was inactive. In addition, the outcome in test [7], in [8], in [9], in test [10], in test [11] and in [12] was inactive. For the same compound, the outcome in test [13] was “inactive”; in [14], “inactive”; with CD38, CD38 (gene 952), “inactive”; in test [15], “inactive”.

`Nc1nc(N)nc(NC2CC2)n1`: the result in [1], in test [2], in [3], in test [4], in test [5] and in [6] was inactive. For the same compound, the result in [7], in test [8], in [9], in [10], in test [11] and in test [12] was inactive. For the same compound, the outcome is “inactive” in test [13]; “inactive” in test [14]; “inactive” with CD38, CD38 (gene 952); “inactive” with CD69, CD69 (gene 969); “inactive” in test [15].

Take `COP(=O)(OC)C(O)C(Cl)(Cl)Cl` (configuration not stated): the outcome in [1] is “inactive”; in test [2], “inactive”; in test [3] it was “inactive”; in test [4] it was “inactive”; in the test with CD40, CD40 (gene 958), “inactive”; in [5] it was “inactive”. In addition, the result in [7], in test [8], in test [9], in test [11], in [12] and in test [13] was inactive. The outcome in [14] was “inactive”; with CD38, CD38 (gene 952) it was “inactive”; with CD69, CD69 (gene 969), “inactive”; in test [15] it was “inactive”.

These data come from PubChem BioAssay (EPA / NIEHS).
